This is a sample that favours compounds with a hit; in the whole collection about 3.2% have one here.
ALOX15 inhib = 15-hLO (ALOX15) enzyme inhibition | AID 887 | Potency, µM (series often up to 57.1 µM), without a hit: at the top dose activity change, negative = inhibition, hits mostly inhibitors | purified 15hLO-1, xylenol orange hydroperoxide absorbance | 1.4% of 74,000 active; note: % is set by controls: 0 for no effect and ±100 for the full control effect; nearly all actives have a fitted effect of over 55% in size
Target sequence (P16050 whole entry, looked up): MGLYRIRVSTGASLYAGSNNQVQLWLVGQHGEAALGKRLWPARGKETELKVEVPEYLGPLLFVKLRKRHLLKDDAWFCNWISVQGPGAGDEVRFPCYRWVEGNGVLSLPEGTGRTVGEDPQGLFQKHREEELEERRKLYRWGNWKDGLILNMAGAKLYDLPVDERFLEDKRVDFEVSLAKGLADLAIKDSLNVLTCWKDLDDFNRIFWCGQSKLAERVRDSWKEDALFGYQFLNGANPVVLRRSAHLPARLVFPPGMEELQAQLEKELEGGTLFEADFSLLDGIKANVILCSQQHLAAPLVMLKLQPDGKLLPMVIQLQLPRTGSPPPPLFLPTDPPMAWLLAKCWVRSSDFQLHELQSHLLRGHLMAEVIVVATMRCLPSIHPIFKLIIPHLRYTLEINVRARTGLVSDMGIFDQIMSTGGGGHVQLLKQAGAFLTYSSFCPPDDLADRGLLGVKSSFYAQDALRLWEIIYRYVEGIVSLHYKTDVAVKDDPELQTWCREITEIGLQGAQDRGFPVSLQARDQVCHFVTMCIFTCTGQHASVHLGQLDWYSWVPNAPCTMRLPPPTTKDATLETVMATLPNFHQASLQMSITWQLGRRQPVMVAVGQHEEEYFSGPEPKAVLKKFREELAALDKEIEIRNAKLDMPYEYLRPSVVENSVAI
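Inhibition is scored from a chromogenic endpoint. After 15 min enzyme-compound contact, arachidonic acid (50 uM final) reacts 6 min with 40 nM 15hLO-1 at room temperature, then Fe-XO reagent is added for 30 min and absorbance ratio recorded.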
Tau fil binding = binds recombinant human tau filaments | P10636 | recombinant tau filaments, thioflavin S fluorescence, 15 h; filaments grown with octadecylsulfate alongside compound | Potency, µM (highest dose often 57.1 µM), inactives show at the highest dose activity change, negative = inhibition | 2% of 71,000 active | AID 596;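 note: % is set by controls: 0 for no effect and ±100 for the full control effect; actives lower thioflavin S fluorescence by blocking filaments or displacing dye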
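Assay mix: 1 uM His-tagged tau, 30 uM sodium octadecylsulfate, thioflavine S dye in HEPES/NaCl/DTT buffer. Compound is added prior to the inducer. Fluorescence after 15 h at 37 C.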
Hsp90 Hop PPI = changes Hsp90-Hop TPR2A binding signal, up or down; 0.44% of 71,000 active; AlphaScreen TPR2A-His6 binding biotin-Hsp90 C-terminal peptide; Potency, µM (titrated, usually from 57 µM), inactives show at the top dose activity change, negative = inhibition; active = well fitted curve in either direction with a large enough effect; inconclusive = small, poorly fitted or top-dose-only effect, or another doubt; note: % is set by controls: 0 for no effect and ±100 for the full control effect
USP2a inhib = USP2a (human) protease inhibition | O75604 | 0.1% of 60,000 active | Potency, µM (series often up to 38.3 µM), without a hit: top-dose activity change, negative = inhibition, most hits filed as inhibitors | USP2a enzymatic assay, qHTS inhibition; note: nearly all actives have a fitted effect of over 60% in size
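Inhibition is measured in a cell-free coupled assay with 20 nM USP2 core, 20 nM Ub-PLA2 and 20 uM NBD C6-HPC, 2.5 h incubation. Activity normalized to NEM control.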
The depositor's hits bear a star; i = inactive; ? = inconclusive; . = no result given; ! = not active in a repeat; [ ] = remark or other dose. Unless noted, calls come from the whole dose curve; as a rule, active = well fitted curve in the direction sought with a large enough effect; inconclusive = small, poorly fitted or top-dose-only effect, or another doubt; inactive = no such curve, though single readings can be large; an effect the other way counts as inactive or inconclusive. Potency is the fitted concentration of half-maximal effect.

SMILES	ALOX15 inhib	Tau fil binding	Hsp90 Hop PPI	USP2a inhib
Nc1ccc2cc3ccccc3cc2c1	?	?	-22%	.
C=CC(C1=CC(=O)C(OC)=CC1=O)c1ccc(O)cc1 (configuration not stated)	25µM*	.	.	-26%
Cn1c(-c2cccc(Br)c2)cnc1NCc1cccnc1	16%	13%	-11%	.
CCCCCNC(=O)C(C#N)c1nc2ccccc2nc1N1CCCC1 (configuration not stated)	12%	-15%	0%	9%
CC1(C)CC(=O)C2=C(C1)OC(N)=C(C#N)C2C1CC=CCC1 (configuration not stated)	32µM*	-11%	0%	2%
Nc1ccc(C2CCCc3nonc32)c2nonc12 (configuration not stated)	7.9µM*	25µM*	?	40%
Cc1ccc(N=Nc2ccc(N)cc2C)c(S(N)(=O)=O)c1	3%[11.4 µM]	4µM*	-9%[11 µM]	.
COc1ccccc1CN(Cc1cc2cc(C)ccc2[nH]c1=O)Cc1nnnn1Cc1ccco1	7.9µM*	54%	-28%	39%
NS(=O)(=O)Cc1noc2ccccc12	-4%	10%	-6%	-7%
COc1ccccc1CNc1ncnc2ccc(-c3cccc(NS(C)(=O)=O)c3)cc12	6%	38%	-14%	?
COc1ccc(-c2coc3ccc(O[C@@H]4O[C@@H](COC(C)=O)[C@@H](OC(C)=O)[C@@H](OC(C)=O)[C@H]4OC(C)=O)c(OC(C)=O)c3c2=O)cc1	.	?	-5%	.
COc1cccc(Cn2c(=O)c(-c3ccc(Cl)cc3)nc3cnc(N4CCNCC4)nc32)c1	4%	4µM*	20%	?
COc1ccc2nc3sc(C(=O)NCc4cccs4)c(N)c3cc2c1	20µM*	?	-7%	.
CCCCSc1nc2c(cc1C#N)CCC2	?	4%	12%	-15%
C=CCSCC(N)C(=O)O (configuration not stated)	-3%	.	.	-10%
CCOC(=O)c1sc2nc(N3CCOCC3)c3c(c2c1N)CCC3	-21%	-1%	24%	9%
CC(=O)OCCC(C)CCC=C(C)C (configuration not stated)	10µM*	.	.	-6%
NC(=S)N/N=C\c1c[nH]c2ccccc12	3%[11.4 µM]	2%[11.4 µM]	-3%[11 µM]	.
Cc1ccc2cc(CN(CCN3CCOCC3)Cc3nnnn3Cc3ccco3)c(=O)[nH]c2c1C	-11%	26%	-3%	12%
OC1c2ccccc2-c2nc3ccccc3cc21 (configuration not stated)	.	-30%	-9%	.
COc1ccc2[nH]cc(CCNc3ccnc(-c4cccc(NS(C)(=O)=O)c4)n3)c2c1	20µM*	-13%	-17%	14%
C[N+](C)(C)c1ccc([C@H](N)C(=O)O)cc1	4%[11.4 µM]	7%[11.4 µM]	-2%[11 µM]	.
O=c1c(-c2ccccc2)nc2cnc(Oc3ccccc3)nc2n1C1CC1	-1%	-22%	-1%	103%
O=C1c2ccccc2C(=O)c2c(Nc3cc4c5c(ccc6c7ccc8c9c(cc(Nc%10cccc%11c%10C(=O)c%10ccccc%10C%11=O)c(c3c56)c97)-c3ccccc3C8=O)C(=O)c3ccccc3-4)cccc21	-9%[11.4 µM]	3.2µM*	?	.
O=S(=O)(O)c1ccc(N=Nc2ccccc2)cc1	6%[11.4 µM]	3%[11.4 µM]	-3%[11 µM]	.
SMILES	ALOX15 inhib	Tau fil binding	Hsp90 Hop PPI	USP2a inhib
CC1=CC(C)(C)Nc2ccccc21	-8%	16µM*!	-5%	.
COc1ccc(NC(=O)C2CCCNC2)cc1OCC(C)C (configuration not stated)	?	25µM*	-6%	1%
COc1ccc(OC)c(NC(=O)C2CCC(CNc3c(N4CCC(C)CC4)c(=O)c3=O)CC2)c1 (configuration not stated)	-7%	3.2µM*	-16%	.
COc1ccc(-c2cc(C(=O)O)c(C)o2)cc1OC	4%	2%	-7%	-7%
CCOC(=O)c1cc(-c2ccc3c(c2)OCCO3)nc2c1c(C)nn2CCC#N	-10%	-7%	?	26%
COc1cccc(Cn2c(=O)c(-c3cccc(Cl)c3)nc3cncnc32)c1	?	20µM*	-16%	38%
O=C(CCCSc1nc(-c2ccco2)cc(C(F)(F)F)n1)Nc1ccc2c(c1)OCO2	-14%	25µM*	-9%	194%
CS(=O)(=O)Nc1cccc(-c2cncnc2Nc2ccc(F)cc2)c1	?	0%	1%	25%
COc1ccc(S(=O)(=O)c2c(N)n(Cc3ccco3)c3nc4ccccc4nc23)cc1	20µM*	-20%	10%	6%
O=C(O)CCN1Cc2ccccc2C1=O	20µM*	13%	1%	-25%
CC(=O)Nc1ccccc1-c1ccc(C)o1	3%	3%	-4%	2%
Cc1nc(NCc2ccccc2)c2nc(-c3ccccc3)n(CCN3CCCC3)c2n1	4%	21%	-5%	.
Cc1ccc(C2NC(=O)c3c(sc4c3CCN(C)C4)N2)s1 (configuration not stated)	?	i	-11%	23%
Clc1ccc2[nH]c3c(c2c1)CCc1cn[nH]c1-3	?	16µM*	-4%	?
O=c1c2ccccc2nc2n1CCC2	3.2µM*	2%	?	?
C=C(CC1([C@@H](NP(=O)(c2ccccc2)c2ccccc2)[C@H]2C[C@@H]2CCN(C(=O)OCC)S(=O)(=O)c2ccc(C)cc2)CC1)c1ccccc1	.	13%	-17%	.
N#CC1=C(N)Oc2c(ccc3cccnc23)C1c1cccnc1 (configuration not stated)	?	-10%	32µM*	15%
CC(C)[C@@H](CC(=O)N[C@@H]1CCNC[C@H]1C(=O)N[C@H](CC(=O)N[C@@H](CCC(=O)O)CC(=O)O)Cc1c[nH]c2ccccc12)NC(=O)C[C@H](CO)NC(=O)[C@@H]1CNCC[C@H]1N	.	?	32µM*	.
CCOCCCn1c(C)nc2c(c1=O)c1nc3ccccc3nc1n2CCC1=CCCCC1	25µM*	1.6µM*	0%	63%
COc1ccc2c(c1)-c1nc(NC(=O)c3cccs3)sc1CC2	13µM*	.	.	.
CC1CCN(C(C(=O)Nc2ccc3c(c2)OCO3)c2ccccc2)CC1 (configuration not stated)	4%	16%	1%	.
CCCC(C(=O)NCc1ccco1)N(C(=O)CNS(=O)(=O)c1ccc(Cl)cc1)C1CCCC1 (configuration not stated)	25µM*	-6%	-9%	22%
CC(=O)c1cccc(NC(=O)CN(c2ccc(C)cc2)S(=O)(=O)c2cccc3nonc23)c1	-6%	4µM*	-11%	40%
O=C(Nc1ccccc1)N1CCC2(CC1)CCN(C(=O)c1ccncc1)CC2	8%	-2%	-3%	-6%
COc1ccc(N2CSC3=C(C#N)C(c4ccc(OC)c(OC)c4)CC(=O)N3C2)c(OC)c1 (configuration not stated)	4µM*	20µM*	-19%	.
O=C(C(Cc1ccccc1)n1cccc1)N1CCCCC1 (configuration not stated)	12%	-8%	-3%	.
COC(=O)NC(c1ccccc1)[C@@]1(C(=O)OC)CCCC1=O (some centres not stated)	10%[11.4 µM]	.	.	.
CC[C@@H]1[C@H]2CCCCN3[C@@H]2[C@@H](C[C@H]3[C@@H]2C[C@H](C)C(=O)O2)[C@@H]2[C@H]1OC(=O)[C@H]2C	.	-22%	-1%	.

Assay outcomes: PubChem BioAssay, National Center for Advancing Translational Sciences (NCATS)
